Consider 40 molecules from PubChem BioAssay (NCATS).

Values joined by “and” are separate entries in the source; they are usually repeats but may differ in a detail not shown here. Equal values may be shown once. Inconclusive results are not listed. Values without a mark were called inactive. Calls come from the whole dose curve.

Chain of Bile acid receptor (Homo sapiens) (Q96RI1 whole entry, looked up): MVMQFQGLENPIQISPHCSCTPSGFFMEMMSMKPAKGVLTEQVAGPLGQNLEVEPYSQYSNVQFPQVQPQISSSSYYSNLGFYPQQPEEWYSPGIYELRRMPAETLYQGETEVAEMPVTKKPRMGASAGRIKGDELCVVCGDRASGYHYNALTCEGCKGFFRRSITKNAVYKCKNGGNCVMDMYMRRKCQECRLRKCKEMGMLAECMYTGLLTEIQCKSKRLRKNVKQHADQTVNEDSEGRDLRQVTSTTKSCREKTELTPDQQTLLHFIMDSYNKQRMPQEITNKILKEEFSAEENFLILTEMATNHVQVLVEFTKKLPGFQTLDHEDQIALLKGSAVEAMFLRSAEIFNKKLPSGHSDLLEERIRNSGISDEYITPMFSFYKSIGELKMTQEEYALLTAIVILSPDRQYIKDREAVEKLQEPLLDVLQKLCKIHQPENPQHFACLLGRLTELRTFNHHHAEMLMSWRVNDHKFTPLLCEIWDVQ

In this assay the target is Bile acid receptor (Homo sapiens) (UniProt Q96RI1). The assay is described as follows: qHTS assay for small molecule agonists of farnesoid X receptor signaling (AID 588527).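 Note: series mostly up to about 77 µM; 0% = vehicle basal and 100% = reference agonist.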 To be noted: HEK293T FXR-UAS-bla, beta-lactamase ratio, 16 h; activation: stronger effect = higher value. The text has this:
NIH Chemical Genomics Center [NCGC] U.S. Environmental Protection Agency [EPA] National Institutes of Environmental Health Sciences [NIEHS] National Toxicology Program [NTP] NCGC Assay Overview The farnesoid-X-receptor (FXR), a nuclear hormone receptor is highly expressed in liver, intestine, kidney and adrenal cortex. Natural ligands of FXR are the bile acids (Cholic acid, Chenodeoxy cholic acid etc). It is an important regulator of diverse metabolic pathways, including the bile acid homeostasis, lipid and glucose metabolisms. FXR regulates the expression of target genes by binding either as a monomer or as a heterodimer with RXR (retinoid X receptor). As FXR regulates a large number of target genes involved in bile acid, lipoprotein and glucose metabolisms, it is a potential pharmacological target for bile acid and lipid disorders. Thus screening environmental chemicals on FXR signaling can be used for the studies focused on metabolic syndrome, hepatic and intestinal toxicity etc.
NCGC Assay Protocol Summary Using a beta-lactamase reporter-gene under control of Farnesoid X receptor (FXR) response element, a cell-based assay [GeneBLAzer FXR-UAS-bla assay developed by Invitrogen] was used to measure FXR ligands signaling. GeneBLAzer FXR-UAS-bla HEK293T cells were used with assay medium containing 10% dialyzed FBS. The assay was performed in clear bottom black Greiner 1536-well plates. Chenodeoxycholic acid and Guggulsterone were used in the screen as agonist and antagonist positive controls respectively. Library compounds were measured for their ability to stimulate the reporter gene activity. Compounds were screened in a titration series in 1536-well format. […] Data was normalized relative to Chenodeoxycholic acid control (100 uM, 100%), and DMSO only wells (basal, 0%). Concentration-response titration points for each compound were fitted to the Hill equation yielding concentrations of half-maximal stimulation (EC50) and maximal response (efficacy) values. qHTS protocol for FXR beta-lactamase assay in agonist mode [Step] [Parameter] [Value] [Description] 1. Reagent; 6 uL; 5000 cells/well 2. Incubation; 37 C for 5-7 hrs 3. Compounds; 23 nL; 0.59 nM to 92 uM 4. Controls (Chenodeoxycholic acid); 23 nL, - One column with dose response, start 200 uM, 1:2 dilutions in duplicates - Final concentrations of 100 uM and 60 uM in two columns 5. Incubation; 37 C for 16 hrs 6. Detection reagent; 1 uL of CCF4-dye 7. Incubation; RT for 2 hrs 8. Detection; Fluorescence; Envision plate reader
For `CCOC(C)(C)C`, the activation is 2.11%. On to `C=Cc1ccccc1C=C`, for which the activation was -0.167%. Next, `CCCOC(=O)c1cc(O)c(O)c(O)c1`: -0.748%; `CC(C)(C)CC(C)(C)c1ccc(OCCO)cc1`: 2.48%. Regarding `N[C@@H](Cc1ccccc1)C(=O)O`, the activation was 1.47%. Consider `COc1cc(OC)nc(NC(=O)NS(=O)(=O)c2ncccc2C(F)(F)F)n1`, for which the activation was -0.618%. Next, `CCOCCO`: 0.436%; `COC(=O)CCCCC(=O)OC`: -2.8% and 3.47% and -2.74%; `CC(C)(C)OOC(C)(C)c1ccc(C(C)(C)OOC(C)(C)C)cc1`: 3.45%. As to `CC(=O)OC(C(=O)c1ccccc1)c1ccccc1` (stereo not given), the activation was -3.38%.

With `CCCCOCCOCCOC(=O)CCCCC(=O)OCCOCCOCCCC`, the activation is 3.42%. Next, `CS/C(C)=N/OC(=O)N(C)SN(C)C(=O)O/N=C(\C)SC`: 3.69%; `O=C(O)c1ccc(CO)o1`: 0.258%; `O=C(O)c1ccc(Cl)cc1Cl`: -2.47%. Take `CC(=O)OC1CC(C)OC(C)O1` (stereo not given): the activation was -3.17% and -0.0131%.

On to `CS/C(=N\O)C(=O)N(C)C`, for which the activation was -1.99%. On to `COc1nc(C)nc(NC(=O)NS(=O)(=O)c2ccccc2OCCCl)n1`, for which the activation was -2.13%. `O=C(O)c1c(Cl)ccc2cc(Cl)cnc12`: the activation is 0.431%. As for `O=C1C=C2C(=CCOC2O)O1` (stereo not given), the activation was -4.19%. For `COC(=O)c1cccc(C)c1S(=O)(=O)NC(=O)Nc1nc(OCC(F)(F)F)nc(N(C)C)n1`, the activation is -2.17%. Regarding `CCCCCC/C(C=O)=C\c1ccccc1`, the activation is -2.14%. With `O=c1oc2cc(O)ccc2c2oc3cc(O)ccc3c12`, the activation is 8.73%. As for `CNc1ccc(O)cc1`, the activation was 3.85%. Take `CC(C)(C)N(NC(=O)c1ccc(Cl)cc1)C(=O)c1ccccc1`: the activation is 5.56%.

Turning to `O=P(OCC(Br)CBr)(OCC(Br)CBr)OCC(Br)CBr` (stereo not given), the activation was 0.554%. Next, `O=[N+]([O-])c1ccc2ccc3cccc4ccc1c2c34`: -3.28%; `O=C(O)CNC(=O)c1ccc([N+](=O)[O-])cc1`: 1.14%; `CCC[CH2][Sn](=[O])[CH2]CCC`: -6.54%. Turning to `Cc1cc(C(C)(C)CC(C)(C)C)ccc1OCCOCC[N+](C)(C)Cc1ccccc1`, the activation was -0.746%. Regarding `NC=O`, the activation was -0.541%. On to `CCO[Si](CCC#N)(OCC)OCC`, for which the activation is 0.364%. With `COC(=O)C1CCC(C(=O)OC)CC1` (stereo not given), the activation was -4.06%. With `CCCCCCOCCOCCO`, the activation was -1.2%.

On to `OCC(O)CO`, for which the activation is -1.04% and -2.12%. For the molecule `COC(=O)c1ccccc1S(=O)(=O)NC(=O)Nc1nc(C)nc(OC)n1`, the activation was -2.54%. For `O=C1c2ccccc2C(=O)N1SC(Cl)(Cl)Cl`, the activation is 6.44%.

For the molecule `C[Si](Cl)(Cl)c1ccccc1`, the activation is 0.0023%. Take `CCCOCC(C)OCC(C)O` (stereo not given): the activation was 1.34%. On to `CCO[Si](CCCN)(OCC)OCC`, for which the activation is -1.61% and 1.5%. As for `CC(C)CCCCCCc1ccc(O)cc1`, the activation was 6.07%.
